ELG1 genotox: qHTS screen for small molecules that induce genotoxicity in human embryonic kidney (HEK293T) cells expressing luciferase-tagged ELG1; HEK293T ELG1-luciferase reporter, luminescence, 16 h; Potency, µM (series often up to 46 µM), inactives show at the highest dose activity change, positive = activation, hits mostly activators; hit rate 1.3% among 330,000; also: % of control where 0% means no effect; nearly all actives have a fitted effect of over 60% in size
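Screening used a luciferase reporter fused to human ELG1 in HEK293T cells. Luminescence was read on a CCD plate imager after 16 hr exposure and 30 min ONE-Glo incubation.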
FLuc modulator: qHTS profiling assay for firefly luciferase inhibitor/activator using purifed enzyme and Km concentrations of substrates (counterscreen for miR-21 project). purified FLuc, Km substrates, luminescence inhibition. Luciferin 4-monooxygenase (Photinus pyralis), P08659. hit rate 6.9% among 360,000. Potency, µM (highest dose often 57.5 µM), without a hit: top-dose activity change, negative = inhibition, hits mostly inhibitors;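 also: plate controls were vehicle for no effect and reference inhibitor for full effect; nearly all actives have a fitted effect of over 55% in size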
Target sequence (P08659 whole entry, looked up): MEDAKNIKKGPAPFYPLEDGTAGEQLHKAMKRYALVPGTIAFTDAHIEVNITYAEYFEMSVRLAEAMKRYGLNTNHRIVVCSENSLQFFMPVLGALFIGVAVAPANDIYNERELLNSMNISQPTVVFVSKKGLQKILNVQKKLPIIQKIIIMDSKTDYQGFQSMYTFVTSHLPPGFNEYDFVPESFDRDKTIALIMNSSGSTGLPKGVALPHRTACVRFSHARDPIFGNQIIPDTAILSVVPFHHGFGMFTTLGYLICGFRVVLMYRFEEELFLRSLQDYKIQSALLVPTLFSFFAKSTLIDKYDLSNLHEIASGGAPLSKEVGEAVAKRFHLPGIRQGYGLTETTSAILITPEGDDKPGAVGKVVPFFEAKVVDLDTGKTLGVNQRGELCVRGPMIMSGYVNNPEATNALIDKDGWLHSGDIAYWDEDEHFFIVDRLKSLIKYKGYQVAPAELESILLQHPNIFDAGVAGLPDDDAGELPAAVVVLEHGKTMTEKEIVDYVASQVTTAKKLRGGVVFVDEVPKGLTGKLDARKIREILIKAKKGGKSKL
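Purified P. pyralis luciferase, 10 nM final, with Km-level 10 uM D-luciferin and 10 uM ATP in 50 mM Tris acetate pH 7.5, 10 mM Mg acetate, 0.01% Tween-20, 0.05% BSA; 6-point qHTS titration about 60 µM downward; luminescence read.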
NPC1 prom act: qHTS Assay for NPC1 Promoter Activators. Huh7 NPC1 promoter luciferase reporter, 24 h. Potency, µM (titrated, usually from 9.22 µM), without a hit: top-dose activation, most hits filed as activators. hit rate 2.4% among 320,000. AID 485313, 2010; also: % of control where 0% means no effect; nearly all actives have a fitted effect of over 60% in size
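Quantitative HTS used a cell-based reporter: Huh7 cells stably bearing the NPC1 promoter upstream of luciferase were treated with compounds for 24 h, and promoter activation was read as luminescence.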
SMN2 splice up: qHTS Assay for Enhancers of SMN2 Splice Variant Expression; HEK293 SMN2-luciferase splicing reporter, luminescence, 30-36 h; Potency, µM (titrated, usually from 46.1 µM), without a hit: top-dose activity change, positive = activation, actives largely listed as activators; hit rate 2.8% among 210,000; AID 1458, 2008; also: % of control where 0% means no effect; nearly all actives have a fitted effect of over 55% in size
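HEK293 cells carry an SMN2 minigene-luciferase reporter in which exon 7 inclusion puts luciferase in frame. Cells were seeded at 2000 cells/well, attached for 10-12 hours, then exposed to compounds for 30-36 hours at 37C before ONE-Glo luminescence.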
Rab9 promoter act: qHTS Assay for Rab9 Promoter Activators. Potency, µM (doses to about 9.22 µM), for the others: at the highest dose activation, negative = inhibition, hits mostly activators. hit rate 2.8% among 320,000. Huh7 Rab9 promoter-luciferase reporter, luminescence, 24 h; also: % of control where 0% means no effect; nearly all actives have a fitted effect of over 60% in size
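Huh7 reporter line, Rab9 promoter upstream of luciferase. Compound exposure 24 h at 37 °C in reduced-serum medium with 10% FBS. Read-out: luminescence.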
KinaseGlo FLuc: Counterscreen for Luciferase (Kinase-Glo TM) Inhibition; Luciferin 4-monooxygenase (Photuris pensylvanica), Q27757; Kinase-Glo luciferase, ATP luminescence, 8 min; Potency, µM (doses to about 38.3 µM), inactives show at the top dose activity change, negative = inhibition, most hits filed as inhibitors; hit rate 0.28% among 200,000; also: % is scaled to controls: 0 for no effect and ±100 for the full control effect; nearly all actives have a fitted effect of over 60% in size
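Substrate mix (final 50 mM imidazole pH 7.2, 50 mM KCl, 7 mM MgCl2, 10 uM ATP, 0.01% Tween 20, 0.05% BSA) plus pin-tool compound, then Kinase-Glo detection mix; 8 min ambient, luminescence read.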
An asterisk follows results filed as active. Hits are enriched below; roughly 7.3% of the tested compounds scored in any of these assays. Calls follow the shape of the dose curve; as a rule, active = well fitted curve in the direction sought with a large enough effect; inconclusive = small, poorly fitted or top-dose-only effect, or another doubt; inactive = no such curve, though single readings can be large; an effect the other way counts as inactive or inconclusive. Potency is read from the fitted curve at half-maximal effect.

Screening O=C1N/C(=C\c2ccccc2)c2ccccc21 returned ELG1 genotox inconclusive, FLuc modulator inconclusive, NPC1 prom act -11%, SMN2 splice up inconclusive, Rab9 promoter act -12% and KinaseGlo FLuc -1%.
Screening CCC(CC)C(=O)Nc1cccc(C(=O)Nc2ccc3c(c2)OCO3)c1 returned ELG1 genotox 11%, FLuc modulator inconclusive, NPC1 prom act 27%, SMN2 splice up 8.9µM*, Rab9 promoter act 18% and KinaseGlo FLuc 0%.
Cc1cccc(C)c1NC(=O)CNC(=O)COC(=O)c1ccc(Cl)s1 was read as ELG1 genotox 0%.
Cc1cc(C)c2cccc(NC(=S)NC(=O)c3ccccc3)c2n1 was read as ELG1 genotox 2%, FLuc modulator inconclusive, NPC1 prom act 16%, SMN2 splice up -4%, Rab9 promoter act 12% and KinaseGlo FLuc -2%.
For COc1ccc(-c2c3c(nc4sc(C(=O)Nc5ccccc5F)c(N)c24)CC(C)(C)CC3=O)cc1 the results were FLuc modulator 7% and SMN2 splice up inconclusive.
Screening CCn1nnnc1SCC(=O)Nc1nc2ccc(OC)cc2s1 returned ELG1 genotox 2%, FLuc modulator 12µM*, NPC1 prom act 23%, SMN2 splice up 20%, Rab9 promoter act 20% and KinaseGlo FLuc 0%.
O=C(/C=C/c1cccs1)c1ccc(Br)cc1 was read as ELG1 genotox 8%, FLuc modulator 4.8µM*, NPC1 prom act -4%, SMN2 splice up 2%, Rab9 promoter act 5% and KinaseGlo FLuc -13%.
`O=C(c1cc2cc(Br)ccc2o1)N1CCCC1` gave ELG1 genotox inconclusive, FLuc modulator inconclusive, NPC1 prom act inconclusive, SMN2 splice up 26%, Rab9 promoter act inconclusive and KinaseGlo FLuc 0%.
`O=C(Nc1ccc2c3c(cccc13)CC2)c1ccco1` gave ELG1 genotox inconclusive, FLuc modulator 17µM*, NPC1 prom act 20% and Rab9 promoter act 17%.
N#Cc1c(NC(=O)c2ccco2)sc2c1CCC2 was read as ELG1 genotox -1%, FLuc modulator -1%, NPC1 prom act -6% and Rab9 promoter act 5%.
COc1ccc(NC(=O)CSc2nnc(NC(=O)NC3CCCCC3)s2)cc1OC was read as FLuc modulator 2.4µM*.
`COc1cc(/C=C/c2ccc3cccc(O)c3n2)cc(OC)c1OC` gave ELG1 genotox inconclusive, FLuc modulator inconclusive, NPC1 prom act 26% and Rab9 promoter act 23%.
`CN(C)c1ncc([N+](=O)[O-])cc1C(F)(F)F` gave ELG1 genotox -2%, FLuc modulator 4%, NPC1 prom act -3% and Rab9 promoter act 1%.
For Cc1cccc2sc(N3CCN(C(=O)c4cccs4)CC3)nc12 the results were ELG1 genotox -2%, FLuc modulator -3%, NPC1 prom act -3% and Rab9 promoter act -4%.
COc1ccc(-n2cc(-c3ccccc3)c3c(NCCOCCO)ncnc32)cc1 was read as ELG1 genotox -3%, FLuc modulator 0%, NPC1 prom act -5% and Rab9 promoter act -3%.
CCOC(=O)c1[nH]c(C)c(C(=O)Nc2ccc(C)c(C)c2)c1C was read as ELG1 genotox 11%, FLuc modulator -9%, NPC1 prom act inconclusive, SMN2 splice up 18%, Rab9 promoter act 1.4µM* and KinaseGlo FLuc 2%.
For CN(C)CCNc1nc2sc3c(c2c(=O)n1CCc1ccccc1)CCCCC3 the results were ELG1 genotox 0%, FLuc modulator -9%, NPC1 prom act -3% and Rab9 promoter act -8%.
Screening Cc1cccc(N2CCN(c3nc4ccccc4c4nc(-c5cccnc5)nn34)CC2)c1C returned FLuc modulator -1% and SMN2 splice up -2%.
`CN(C)S(=O)(=O)c1ccc(C(=O)Nc2cccc(C(=O)N3CCOCC3)c2)cc1` gave ELG1 genotox -3%, FLuc modulator -2%, NPC1 prom act 0% and Rab9 promoter act 1%.
Screening CC1CCc2sc(NC(=S)NC(=O)c3ccccc3)c(C#N)c2C1 (centres undefined) returned ELG1 genotox 10%, FLuc modulator 12µM*, NPC1 prom act inconclusive, SMN2 splice up inconclusive, Rab9 promoter act inconclusive and KinaseGlo FLuc 0%.
CCOC(=O)c1ccc(N2Cc3ccccc3C2=NC(=O)c2cccs2)cc1 was read as ELG1 genotox inconclusive, FLuc modulator inconclusive, NPC1 prom act 8%, SMN2 splice up 14%, Rab9 promoter act 5% and KinaseGlo FLuc -2%.
`Nc1nc2nccc(-c3ccc(Cl)cc3)n2n1` gave ELG1 genotox inconclusive, FLuc modulator 12µM*, NPC1 prom act inconclusive, SMN2 splice up 9%, Rab9 promoter act inconclusive and KinaseGlo FLuc -5%.
`O=C(/C=C/c1ccc2c(c1)OCO2)c1ccccc1` gave SMN2 splice up 1% and KinaseGlo FLuc -9%.
For O=C(CNC(=O)c1ccccc1O)N/N=C/c1cc(Br)ccc1OC(=O)/C=C/c1ccco1 the results were ELG1 genotox -4%, FLuc modulator -11%, NPC1 prom act -40%, SMN2 splice up -103%, Rab9 promoter act -23% and KinaseGlo FLuc 1%.
Screening COc1ccc(-c2cc(-c3ccccc3)nc(SCC(=O)Nc3nccs3)c2C#N)cc1 returned ELG1 genotox -2%, FLuc modulator 13µM*, NPC1 prom act -1% and Rab9 promoter act -4%.
N/C(=N\OC(=O)c1ccccc1Br)c1cccc([N+](=O)[O-])c1 was read as ELG1 genotox 5.8µM*, FLuc modulator 2.4µM*, NPC1 prom act 2.2µM* and Rab9 promoter act 1.3µM*.
